{
  "source": "PubChem BioAssay (NCATS)",
  "note": "Results filed as inconclusive are left out. Activity calls are given as the source filed them. The call rests on the fitted dose curve; in most records, active means well fitted inhibition curve with a large enough effect; inconclusive means small, poorly fitted or top-dose-only effect; inactive means flat fitted curve, though single readings scatter. Where a SMILES comes first, the peptide text is derived from it. The star is where a group is joined. βNA = c1ccc2cc(N*)ccc2c1; Cbz = O=C(OCc1ccccc1)*",
  "data": [
    {"biological_target": "Calcium and integrin-binding protein 1 (Homo sapiens) (UniProt Q99828)", "sequence (Q99828 whole entry, looked up)": "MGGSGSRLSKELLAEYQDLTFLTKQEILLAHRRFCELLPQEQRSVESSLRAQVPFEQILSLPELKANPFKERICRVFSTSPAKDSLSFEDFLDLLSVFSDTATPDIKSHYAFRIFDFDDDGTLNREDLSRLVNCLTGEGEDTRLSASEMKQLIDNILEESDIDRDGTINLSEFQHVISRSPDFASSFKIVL", "test": "Primary qHTS for Identification of Calcium Integrin Binding Protein 1 (CIB1) Competitor (AID 1508620);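 further: GST tagged CIB1 binding a fluorescein labelled alphaIIb integrin peptide tracer; top concentration of the series differs between compounds; on the % scale 0 is the no-effect control and ±100 the full control effect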", "conditions": "CIB1-GST / FITC-alphaIIb peptide fluorescence polarization; series mostly up to 57.7 µM; activity change, negative = inhibition: at the top concentration", "method_in_brief": "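Fluorescence polarization competition: CIB1-GST (1 uM final) preincubated with compound 15 min at room temperature, then FITC-labeled alphaIIb peptide (100 nM final) added for another 15 min. Polarization read at Ex 480/Em 540.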", "values": [
      {"smiles": "COC(=O)C1=CO[C@@H](O[C@@H]2O[C@H](CO)[C@@H](O)[C@H](O)[C@H]2O)[C@@H]2C(CO)=CC[C@H]12", "activity change, negative = inhibition": "1.66% (inactive)"},
      {"smiles": "CC1(C)CC2C(O)C3=C(CC(C)(O)C2C1)C(=O)OC3", "note": "(configuration not stated)", "activity change, negative = inhibition": "-3.07% [at 114 µM] (inactive)"},
      {"smiles": "C=C1CC[C@@H]2[C@@](C)(CO[C@@H]3O[C@H](CO)[C@@H](O)[C@H](O)[C@H]3O)[C@H](O)CC[C@@]2(C)[C@@H]1CC/C(C)=C/CO[C@@H]1O[C@H](CO)[C@@H](O)[C@H](O)[C@H]1O", "activity change, negative = inhibition": "-0.265% [at 30.2 µM] (inactive)"},
      {"smiles": "OC[C@@]1(O)CO[C@H](OC[C@H]2O[C@@H](OC(CCCCc3ccc(O)cc3)CCc3ccc(O)cc3)[C@H](O[C@H]3OC[C@](O)(CO)[C@H]3O)[C@@H](O)[C@@H]2O)[C@@H]1O", "note": "(some centres not stated)", "activity change, negative = inhibition": "2.19% [at 30.2 µM] (inactive)"},
      {"smiles": "COc1cc2c(c(O)c1OC/C=C(\\C)CC/C=C(/C)CCC=C(C)C)CN(C(CCC(=O)O)C(=O)O)C2=O", "note": "(configuration not stated)", "activity change, negative = inhibition": "-7.95% (inactive)"},
      {"smiles": "O=C(/C=C/c1ccc(O)cc1)OC[C@H]1O[C@@H](O/C(=C\\c2ccccc2)C(=O)O)[C@H](O)[C@@H](O)[C@@H]1O", "activity change, negative = inhibition": "-3.17% (inactive)"},
      {"smiles": "O=C(Nc1ccn(Cc2c(F)cccc2C(F)(F)F)n1)c1c(F)cccc1F", "activity change, negative = inhibition": "4.91% [at 30.2 µM] (inactive)"},
      {"smiles": "C/C=C/C=C/C=C/C(=O)O[C@@H]1[C@@H](OC)C2=C(C(=O)N(C(CCC(=O)O)C(=O)O)C2)[C@@]2(C)CCCC(C)(C)[C@H]12", "note": "(some centres not stated)", "activity change, negative = inhibition": "-4.35% (inactive)"}
    ]},
    {"tested_on": "not listed separately", "test": "Primary qHTS for inhibitors of nuclear receptor binding SET domain protein 2 (NSD2) in an isogenic RCH-ACV NSD2 p.E1099K mutant (9B) (AID 1645876); further: nearly all actives have a fitted effect of over 70% in size; further: potency means the concentration at half of the fitted maximal effect; on activity change, negative = viability loss: on the % scale 0 is the no-effect control and ±100 the full control effect", "conditions": "RCH-ACV NSD2 E1099K (9B) viability, CellTiter-Glo, 72 h; series mostly up to 44.9 µM; activity change, negative = viability loss: at the top concentration", "values": [
      {"smiles": "CC1(O)CC(O)C2C(C(=O)O)=COC(OC3OC(CO)C(O)C(O)C3OC(=O)/C=C/c3ccc(O)cc3)C21", "note": "(configuration not stated)", "outcome": "inactive [at 17.3 µM]"},
      {"smiles": "CC1=C2CC(O)(C(C)(C)O)C(O[C@@H]3O[C@H](CO)[C@@H](O)[C@H](O)[C@H]3O)CC(C)C2CC1=O", "note": "(some centres not stated)", "activity change, negative = viability loss": "-15.6% [at 17.3 µM] (inactive)"},
      {"smiles": "CC1CCC2(C(=O)O)CCC3(C)C(=CCC4C5(C)C[C@@H](O)[C@@H](O)C(C)(CO)C5CCC43C)C2C1(C)O", "note": "(some centres not stated)", "Potency": "6.32 µM (active)"},
      {"smiles": "C/C(=C\\C1CCC(C)C2CCC3(C)OC123)C(=O)O", "note": "(configuration not stated)", "activity change, negative = viability loss": "2.16% (inactive)"},
      {"smiles": "CC1=CC(=O)[C@]2(O[C@@H]3O[C@@H](C)[C@H](O)[C@@H](O)[C@H]3O)C=CO[C@@H](O[C@@H]3O[C@H](CO)[C@@H](O)[C@H](O)[C@H]3O)[C@H]12", "outcome": "inactive [at 17.3 µM]"},
      {"smiles": "CC(=O)OC1CC(C(C)(C)O)OC2CCC3(C)OC4=C(C(=O)C=C5C(C)C(OC(C)=O)C6(C)C(C)OC546)C(O)C3C12C", "note": "(configuration not stated)", "activity change, negative = viability loss": "-12.5% [at 17.3 µM] (inactive)"},
      {"smiles": "COC(=O)C1=COC(O[C@@H]2O[C@H](CO)[C@@H](O)[C@H](O)[C@H]2O)/C(=C\\COC(=O)/C=C/c2ccccc2)C1CC(=O)OCCc1ccc(O)cc1", "note": "(some centres not stated)", "activity change, negative = viability loss": "1.72% [at 17.3 µM] (inactive)"},
      {"smiles": "CC(C)c1ccc2c(c1)[C@H](O)CC1[C@@](C)(C(=O)O)CCC[C@]21C", "note": "(some centres not stated)", "activity change, negative = viability loss": "-2.35% (inactive)"},
      {"smiles": "CC12CC(O)C(O)C=C1c1cc(O)cc(O)c1C(=O)O2", "note": "(configuration not stated)", "activity change, negative = viability loss": "-8.59% (inactive)"},
      {"smiles": "C/C=C(\\C)C(=O)OC[C@H]1O[C@@H](O[C@H]2[C@@H](O[C@H]3O[C@H](COC(=O)/C(C)=C/C)[C@@H](O)[C@H](O)[C@H]3O[C@@H]3O[C@H](CO)[C@@H](O)[C@H](OC(=O)/C(C)=C/C)[C@H]3O)O[C@H](COC(=O)/C(C)=C/C)[C@@H](O)[C@@H]2O)[C@H](O)[C@@H](O)[C@@H]1O", "activity change, negative = viability loss": "-4.56% [at 9.23 µM] (inactive)"},
      {"smiles": "CC(=O)OC/C(=C/C(=O)O)CC[C@@H]1C(C)=CC(=O)[C@@H]2C(C)(C)CCC[C@@]12C", "activity change, negative = viability loss": "-18.6% (inactive)"},
      {"smiles": "C/C1=C\\CC[C@]2(C)O[C@H]2C(=O)c2c(C)coc2C1", "activity change, negative = viability loss": "-13.9% (inactive)"},
      {"smiles": "CC1=CC(=O)C2C(C)(C)CCC[C@]2(C)[C@H]1CC[C@H](C)CC(=O)O", "note": "(some centres not stated)", "activity change, negative = viability loss": "3.36% (inactive)"},
      {"smiles": "OC[C@@]1(O)CO[C@H](OC[C@H]2O[C@@H](OC(CCCCc3ccc(O)cc3)CCc3ccc(O)cc3)[C@H](O)[C@@H](O)[C@@H]2O)[C@@H]1O", "note": "(some centres not stated)", "outcome": "inactive [at 17.3 µM]"},
      {"smiles": "CCC/C=C1\\OC(=O)C2=C1CCC(O)C2O", "note": "(configuration not stated)", "activity change, negative = viability loss": "-0.664% (inactive)"},
      {"smiles": "O=C(O)c1ccncc1Nc1nn(CCN2CCC(F)(F)CC2)c2ccc(F)cc12", "outcome": "inactive"},
      {"smiles": "CC(C)CC(=O)NCCn1cc(C(=O)O)c(=O)cc1C(O)c1ccccc1", "note": "(configuration not stated)", "activity change, negative = viability loss": "-6.66% (inactive)"},
      {"smiles": "C=C1CC[C@H]2[C@@](C)(CCC(O)[C@@]2(C)CO)[C@@H]1/C=C/C(=C\\C(=O)O)C(=O)O", "note": "(some centres not stated)", "activity change, negative = viability loss": "-3.02% (inactive)"},
      {"smiles": "CC1=C2C[C@@]3(C)C(CCC[C@@H]3C)C(O)C2(O)OC1=O", "note": "(some centres not stated)", "activity change, negative = viability loss": "-21.2% (inactive)"},
      {"smiles": "C=C1C(O)CC2C(C(=O)O)=COC(OC3OC(CO)C(O)C(O)C3OC(=O)/C=C\\c3ccc(O)cc3)C12", "note": "(configuration not stated)", "activity change, negative = viability loss": "0.355% [at 17.3 µM] (inactive)"},
      {"smiles": "CC1(C)CC[C@]2(C(=O)O[C@@H]3O[C@H](CO)[C@@H](O)[C@H](O)[C@H]3O)CC[C@]3(C)C(=CCC4[C@@]5(C)C[C@@H](O)[C@H](O)[C@@](C)(CO)C5[C@H](O)C[C@]43C)C2[C@@H]1O", "note": "(some centres not stated)", "activity change, negative = viability loss": "3.54% [at 17.3 µM] (inactive)"},
      {"smiles": "CC(C)CC(NC(=O)OCc1ccccc1)C(=O)NC(CC(C)C)C(=O)NC(CCC(=O)O)C(=O)Nc1ccc2ccccc2c1", "note": "(stereo not drawn) (Cbz-Leu-Leu-Glu-βNA; configuration not given here)", "activity change, negative = viability loss": "-4.3% (inactive)"},
      {"smiles": "O=C1C(Cl)=C(N2CCOCC2)C(=O)N1c1ccc(Cl)c(Cl)c1", "Potency": "7.96 µM (active)"},
      {"smiles": "Cn1cc(Nc2cnccc2C(=O)O)c2cccnc21", "activity change, negative = viability loss": "4.83% (inactive)"},
      {"smiles": "NC1Nc2ccccc2C1(N)CC1NC(=O)C(Cc2ccccc2)NC(=O)C(Cc2ccccc2)NC1=O", "note": "(configuration not stated)", "activity change, negative = viability loss": "-13% [at 17.3 µM] (inactive)"},
      {"smiles": "C=C1C[C@]23C[C@@]1(O)CC[C@H]2[C@@]12C=C[C@H](O)[C@@](C)(C(=O)O1)[C@H]2[C@@H]3C(=O)O", "activity change, negative = viability loss": "-5.89% (inactive)"},
      {"smiles": "COc1ccc(C2(O)c3c(ccc4c3OC(C)(CCC=C(C)C)C=C4)NC(=O)C2OC)cc1", "note": "(configuration not stated)", "activity change, negative = viability loss": "-22.6% [at 17.3 µM] (inactive)"},
      {"smiles": "O=C(O)CCc1c(C(=O)O)[nH]c2cc(Cl)cc(Cl)c12", "activity change, negative = viability loss": "-0.269% [at 17.3 µM] (inactive)"},
      {"smiles": "CC(O)C1CCC2C3CCC4CC(OC5OC(C(=O)O)C(O)C(O)C5O)CCC4(C)C3CCC12C", "note": "(configuration not stated)", "activity change, negative = viability loss": "-13.1% (inactive)"},
      {"smiles": "COc1cc(/C=C/C(=O)O[C@H]2[C@H](O)[C@@H](CO)O[C@@]2(CO)O[C@H]2O[C@H](CO)[C@@H](O)[C@H](O)[C@H]2O)cc(OC)c1O", "outcome": "inactive [at 17.3 µM]"},
      {"smiles": "O=C(O)/C=C/c1ccc(O[C@@H]2O[C@H](CO)[C@@H](O)[C@H](O)[C@H]2O)cc1", "activity change, negative = viability loss": "2.63% (inactive)"},
      {"smiles": "COC(=O)C1=CO[C@@H](O[C@@H]2O[C@H](CO)[C@@H](O)[C@H](O)[C@H]2O)[C@@H]2C(CO)=CC[C@H]12", "activity change, negative = viability loss": "2.86% (inactive)"},
      {"smiles": "CC1(C)CC2C(O)C3=C(CC(C)(O)C2C1)C(=O)OC3", "note": "(configuration not stated)", "outcome": "inactive"},
      {"smiles": "C=C1CC[C@@H]2[C@@](C)(CO[C@@H]3O[C@H](CO)[C@@H](O)[C@H](O)[C@H]3O)[C@H](O)CC[C@@]2(C)[C@@H]1CC/C(C)=C/CO[C@@H]1O[C@H](CO)[C@@H](O)[C@H](O)[C@H]1O", "activity change, negative = viability loss": "-15.8% [at 17.3 µM] (inactive)"},
      {"smiles": "OC[C@@]1(O)CO[C@H](OC[C@H]2O[C@@H](OC(CCCCc3ccc(O)cc3)CCc3ccc(O)cc3)[C@H](O[C@H]3OC[C@](O)(CO)[C@H]3O)[C@@H](O)[C@@H]2O)[C@@H]1O", "note": "(some centres not stated)", "outcome": "inactive [at 17.3 µM]"},
      {"smiles": "COc1cc2c(c(O)c1OC/C=C(\\C)CC/C=C(/C)CCC=C(C)C)CN(C(CCC(=O)O)C(=O)O)C2=O", "note": "(configuration not stated)", "activity change, negative = viability loss": "-24.1% [at 17.3 µM] (inactive)"},
      {"smiles": "O=C(/C=C/c1ccc(O)cc1)OC[C@H]1O[C@@H](O/C(=C\\c2ccccc2)C(=O)O)[C@H](O)[C@@H](O)[C@@H]1O", "outcome": "inactive [at 17.3 µM]"},
      {"smiles": "O=C(Nc1ccn(Cc2c(F)cccc2C(F)(F)F)n1)c1c(F)cccc1F", "activity change, negative = viability loss": "-7.96% [at 9.23 µM] (inactive)"},
      {"smiles": "C/C=C/C=C/C=C/C(=O)O[C@@H]1[C@@H](OC)C2=C(C(=O)N(C(CCC(=O)O)C(=O)O)C2)[C@@]2(C)CCCC(C)(C)[C@H]12", "note": "(some centres not stated)", "activity change, negative = viability loss": "-2.57% [at 17.3 µM] (inactive)"}
    ]}
  ]
}
